High-throughput results: PubChem, several laboratories
This is a sample that favours compounds with a hit; in the whole collection about 3.6% have one here.
BoNT-F LC inh: BoNT/F light chain protease inhibitors, primary screen, biochemical, flow cytometry, MLPCN library | Botulinum neurotoxin type F light chain protease (Clostridium botulinum) | Multiplex microsphere protease cleavage assay | inhibition, % at 10 µM | 0.22% of 360,000 active | AID 588497, 2011; in the data active = inhibition above about 35%, passing the limit was not always enough; inconclusive = no clear call, values can overlap the other calls; note: plate controls were buffer without enzyme for full effect and enzyme alone for no effect
BoNT A protease: BoNT/A light chain protease inhibitors, primary screen, biochemical, flow cytometry, MLPCN library. multiplex microsphere protease substrate cleavage. inhibition, % at 10 µM. 0.17% of 360,000 active; note: plate controls were buffer without enzyme for full effect and enzyme alone for no effect
MazF activator: activators of E. coli MazEF toxin-antitoxin RNase, primary screen, biochemical, fluorescence, uHTS; Endoribonuclease toxin MazF (Escherichia coli (strain K12)), P0AE70; FAM/BHQ RNA-DNA oligo cleavage fluorescence, 5 h; activation, % at 20 µM; 0.32% of 350,000 active; in the data active = activation above about 50%
Anthrax LF prot: Bacillus anthracis LF protease inhibitors, primary screen, biochemical, multiplex microsphere, MLPCN library. multiplex microsphere protease cleavage assay. Lethal factor (Bacillus anthracis), P15917. 0.12% of 360,000 active. inhibition, % at 10 µM; note: plate controls were buffer without enzyme for full effect and enzyme alone for no effect
Autofluor counter: compound fluorescence in toxin protease inhibitor counterscreen; compound autofluorescence counterscreen, microsphere flow cytometry; active compounds read high; fluorescence intensity (test concentration not listed); 3.1% of 360,000 active; AID 624483; in the data active = fluorescence intensity above about 16000; inconclusive = no clear call, values can overlap the other calls
Active calls of the source: *; ? = inconclusive; . = no result shown. Cut-off read from the data, not from the text of the source, unless noted: active = inhibition above about 30%; inconclusive = no clear call, values can overlap the other calls; inactive = below that.

SMILES	BoNT-F LC inh	BoNT A protease	MazF activator	Anthrax LF prot	Autofluor counter
COc1cc2c(cc1OC)-c1cc(Nc3ccc(F)cc3)nc(=O)n1CC2	14	1	10	7	2839
Cc1cc(/C=C(\C#N)C(=O)OCC(=O)N(C)c2c(N)n(Cc3ccccc3)c(=O)[nH]c2=O)c(C)n1CC(C)C	2	0	-30	-5	3586
COc1ccc(S(=O)(=O)N2CCN(C(=O)NCc3ccc(C)cc3)CC2)cc1	2	-2	5	2	3733
COc1ccc(OC)c(C2=Nn3c(nnc3-c3cccc(OC(C)C)c3)SC2)c1	-5	-1	-5	-15	16655*
Cc1ccc(S(=O)(=O)N2CCCCC2)cc1NC(=O)c1cccs1	1	0	3	-2	6563
COc1ccc(CNC(=O)C2CC(c3cccc(OC)c3)=NO2)cc1 (stereo not given)	9	9	-7	-9	19613*
CCOC(=O)c1c(C)n(C)c2ccc(O)c(S(=O)(=O)c3ccccc3)c12	-2	-2	3	-1	24053*
O=P(Nc1ccccc1)(Nc1ccccc1)Oc1cccc(Cl)c1	18	?	-12	-18	17171*
CC(=O)N(C)C1=C(N2CCOCC2)C(=O)c2ccccc2C1=O	-4	-4	0	-3	24878*
CCc1ccccc1NC(=O)c1cc2ncc(Br)cn2n1	7	?	0	-1	21333*
Cc1ccc(O)c(C(=O)c2cc(C#N)c(=O)n(-c3c(C)n(C)n(-c4ccccc4)c3=O)c2)c1	0	-1	-218	-1	16705*
O=C(Nc1ccon1)c1cccc(S(=O)(=O)N2CCCC2)c1	-2	0	1	4	19894*
CCCc1nc2oc3c(OC)ncnc3c2c2c1COC(C)(C)C2	-4	0	3	2	19420*
Cc1noc(C)c1C(=O)N1CCCc2ccccc21	-5	2	-2	2	2423
Cc1oc(C(=O)O)cc1COc1ccc2c3c(c(=O)oc2c1)CCC3	-4	?	1	-4	20992*
COc1ccc2cc(C3(C)NC(=O)N(CC(=O)NCc4ccco4)C3=O)ccc2c1 (stereo not given)	1	1	3	-2	21910*
CC(C)CCNC(=O)C(c1ccco1)N(CCCO)C(=O)Cn1nnc(-c2ccc(F)cc2)n1 (stereo not given)	-2	0	8	2	4491
Cn1c(=O)[nH]c(=O)c2c1nc(N1CCCC1)n2CCCSc1nc2ccccc2o1	-2	-1	12	8	9747
Cn1cccc1/C=C1\SC(=O)N(c2ccccc2)C1=O	16	2	88*	12	2087
CC(C)N(Cc1cc2ccccc2[nH]c1=O)C(=O)c1cccnc1	-4	0	-2	-2	2984
CSc1ccccc1C(=O)Nc1cccc(C)c1	11	?	1	-4	17403*
CC(C)(C)c1ccc(S(=O)(=O)N2CC(=O)Nc3ccccc32)cc1	-3	-1	9	0	23729*
COc1ccc(-c2nnc(SCC(=O)OC3CCCCC3)o2)cc1OC	5	3	8	-1	19136*
Cc1[nH]n(-c2ccccc2)c(=O)c1S(=O)(=O)c1ccccc1	-1	0	-3	-2	16181*
COc1ccccc1Oc1ccc(S(=O)(=O)N2CCCC2)cc1	3	1	-4	-3	23093*
SMILES	BoNT-F LC inh	BoNT A protease	MazF activator	Anthrax LF prot	Autofluor counter
CCN1C(=O)CC(NCc2ccc(S(N)(=O)=O)cc2)C1=O (stereo not given)	-6	0	4	0	4882
COc1cccc(C(=O)Nc2c(F)c(F)c(F)c(F)c2F)c1	-5	-2	-1	1	20193*
CCOC(=O)N1CCN(C(=O)c2cn(C)c(=O)c3c2c2ccccc2n3C)CC1	3	2	2	0	22295*
Cc1occc1-c1nnc(SCC(=O)N2CCN(c3ccccc3)CC2)n1C	6	0	11	-6	5000
O=C(c1ccc2c(=O)n(Cc3ccc4c(c3)OCO4)c(=S)[nH]c2c1)N1CCCCC1	3	3	6	-2	22165*
Cc1ccc2c(c1)NCCO2	-1	?	-6	-6	23601*
O=C1CCCN1C(=O)CSc1nnnn1-c1ccccc1	-8	-1	2	-8	3632
Cc1ccc(NC(=O)c2ccccc2N(C)S(C)(=O)=O)cc1C	-3	1	0	-2	23559*
CCCc1[nH]nc2c1C(c1cc(OC)cc(OC)c1)C(C#N)=C(N)O2 (stereo not given)	-7	0	-4	3	8833
FC(F)(F)c1cnc(N2CCSCC2)c(Cl)c1	-17	-1	8	-7	4831
O=C(CC1(O)C(=O)Nc2ccccc21)c1ccc2c(c1)OCO2 (stereo not given)	2	0	-5	-2	8963
O=C(NCCC1CCCCN1S(=O)(=O)c1ccccc1)C(=O)NC1CC1 (stereo not given)	-4	1	3	0	5269
CC(=NNC(=S)N1CCN(c2ccccn2)CC1)c1ccccn1	-43	2	11	-13	3019
CN(C)/C=C(/C(=O)c1ccc(Cl)cc1Cl)S(=O)(=O)c1ccc(Cl)cc1	8	0	3	-2	9207
CCOC(=O)C(=COC(=O)c1ccccc1)NC(=O)Cc1ccccc1	-4	0	14	5	4053
CC(=O)Nc1ccc(S(=O)(=O)N2CCN(CC(O)COc3ccc4ccccc4c3)CC2)cc1 (stereo not given)	2	?	2	-1	23688*
COc1ccccc1CNC(=O)CCNC(=O)c1ccco1	.	.	6	.	.
O=C(CCCn1c(SCC(=O)c2ccc(O)c(O)c2)nc2ccccc2c1=O)NCC1CCCO1 (stereo not given)	-1	0	7	2	23404*
CN(C)C(=O)COn1c(SCC(=O)N(C)C)nc2ccccc2c1=O	-1	0	0	-4	20262*
COc1cc(C(=O)OCC(=O)Nc2ccc(C)cc2)cc(OC)c1OC	18	3	4	3	3777
Cc1ccc(C2(C)NC(=O)N(CC(=O)NCc3cccc(Cl)c3)C2=O)cc1 (stereo not given)	-13	1	0	2	3668
O=C(Cn1cnc2ccccc21)Nc1ccc2c(c1)OCCCO2	0	-1	-1	1	3706
C/C(CC(C)C)=N\NS(=O)(=O)c1ccc(C)c([N+](=O)[O-])c1	2	0	68*	-2	4628
